Shown are actives, neighbours in structure and some others; about 2.9% of the full set was active somewhere.
sPLA2-III inh = Blocks human group III sPLA2 activity. QFRET BODIPY PC-A2 liposome hydrolysis, fluorescence. Q9NZ20. inhibition, % at 12.2 µM. actives 0.56% (n = 370,000);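 active = inhibition above mean plus 3 SD of compounds lying within the high and low control bounds, cut at about 19% in these data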;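 note: 0% = median of test compound wells and 100% = no enzyme DMSO wells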
Myeloid diff 2 = compounds promoting myeloid differentiation; ER-HoxA9 myeloid progenitors, lysozyme-GFP differentiation, flow cytometry; calls only at 10 µM; actives 1% (n = 360,000);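 active = normalized GFP-positive differentiation at or above the plate's own cutoff, the solvent-only control mean plus 3 SD; inconclusive = no clear call, values can overlap the other calls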;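 note: cells exposed to compound for four days before flow analysis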
ABHD5-PLIN5 inh = inhibitors of human ABHD5-perilipin-5 interaction; Q00G26+Q8WTS1; Split G. princeps luciferase complementation, luminescence, 4 h; inhibition, % at 4 µM; actives 0.78% (n = 360,000); AID 602281;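 active = inhibition above the mean inhibition across every tested compound plus 3 SD, cut at about 22% in these data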;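 note: 0% = DMSO only wells and the 100% control is not disclosed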
Rtt109 Vps75 = blocks Candida albicans Rtt109/Vps75 acetyltransferase activity. purified Rtt109/Vps75, ThioGlo CoA-SH fluorescence, 4 h. Q5AAJ8. actives 0.16% (n = 330,000). inhibition, % at 34.9 µM. AID 540336;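 active = inhibition of at least 50% in every replicate; inconclusive = best replicate reaches 50% inhibition but some replicates fall short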
Target sequence (Q5AAJ8 whole entry, looked up): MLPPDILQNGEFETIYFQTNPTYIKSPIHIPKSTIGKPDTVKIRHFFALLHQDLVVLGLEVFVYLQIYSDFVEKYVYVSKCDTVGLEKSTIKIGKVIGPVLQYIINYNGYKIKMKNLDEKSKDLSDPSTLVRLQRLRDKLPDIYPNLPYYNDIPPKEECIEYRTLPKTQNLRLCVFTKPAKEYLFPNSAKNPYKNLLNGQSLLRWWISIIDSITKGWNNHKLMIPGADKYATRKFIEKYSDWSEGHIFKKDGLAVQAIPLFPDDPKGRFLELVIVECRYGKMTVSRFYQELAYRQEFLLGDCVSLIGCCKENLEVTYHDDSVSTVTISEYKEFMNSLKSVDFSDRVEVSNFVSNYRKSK
Cardio protect = modulators protecting cardiomyocytes from myocardial damage | H9c2 cardiomyocytes, H2O2 injury protection, ATPLite, 2 h | protection from H2O2 cell death, % at 20 µM | actives 0.63% (n = 360,000);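 active = compounds giving at least 50% protection of heart cells from peroxide-induced death in the single-dose screen, raw or plate-pattern-corrected value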;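 note: 0% = DMSO wells with peroxide and 100% = DMSO wells without peroxide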
DAGLB inh = blocks human DAGLB lipase activity | Q8NCG7 | HEK293T DAGLB membrane lysate, EnzChek fluorogenic substrate | inhibition, % at 5.17 µM | actives 0.059% (n = 340,000) | AID 504411; in the data active = inhibition above about 34%;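 note: 0% = enzyme with vehicle and 100% = wells lacking enzyme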
* = called active by the depositor; i = inactive; ? = inconclusive; · = no result given; + = active, no number.

SMILES	sPLA2-III inh	Myeloid diff 2	ABHD5-PLIN5 inh	Rtt109 Vps75	Cardio protect	DAGLB inh
COc1ccc(C(=O)NNC(=O)c2ccc3ccccc3n2)cc1	4.3	i	6.6	-2.2	52.3*	-0.8
CCOC(=O)CN(C(=O)CSc1nnc(CNc2ccc(F)cc2)n1CC)c1ccc(F)cc1	-3.5	i	4.6	12.5	2.9	-0.1
COc1cc(C2NC(=O)C(C#N)=C(S)N2c2ccccc2)ccc1OC(C)C (centres undefined)	4.5	i	-10.7	121.6*	-6.7	0.6
COc1ccc(-n2c(NC(=O)c3ccco3)c(C#N)c3nc4ccccc4nc32)cc1	-15.7	+	11.1	-35.6	0.2	2.0
CC(C)(C)NC(=O)C(c1ccc(C#N)cc1)n1c(=O)c(-c2ccccc2)nc2ccccc21 (centres undefined)	8.3	i	2.7	·	·	·
COc1ccc(CNC(=O)C[C@H]2C[C@H](C(=O)N3CCCCC3)[C@@]3(CCc4ccccc4)c4[nH]c5cc(-c6ccco6)ccc5c4CCN3C2=O)cc1OC	·	i	45.5*	-7.2	-1.9	5.3
Cc1ccc2nsnc2c1S(=O)(=O)N(Cc1ccco1)Cc1cc2cccc(C)c2[nH]c1=O	·	?	-7.3	1.6	72.7*	2.5
CCc1nnc(NS(=O)(=O)c2ccc(NS(=O)(=O)c3ccccc3[N+](=O)[O-])cc2)s1	-20.2	i	14.0	3.2	-2.4	-0.7
CSc1ccc(CCNC(=O)CCc2nnc3ccc(N4CCCCC4)nn23)cc1	3.6	i	4.3	12.0	-0.6	-0.9
O=C(C(=O)N1CCN(C(=O)Cc2ccccc2)CC1)c1cccc(C(F)(F)F)c1	-6.6	·	·	·	·	·
COc1ccccc1C(=O)NCC(=O)N=Nc1c(O)n(C(C)C)c2ccccc12	-5.8	i	7.0	63.6*	3.5	0.1
O=C(Nc1nnc(-c2ccc3c(c2)CCCC3)o1)c1ccccc1	-9.7	i	6.7	9.7	52.1*	-1.7
CCOc1cc(N2CCOCC2)c(OCC)cc1NC(=O)c1c(C)noc1C	4.3	i	-7.5	·	-5.9	3.7
Cc1ccccc1Nc1cc2ccccc2c(=O)[nH]1	·	i	-17.8	-13.7	-36.2	0.2
OC(CN1C2=NCCN2c2ccccc21)c1ccc(Br)cc1 (centres undefined)	8.5	+	1.4	1.0	12.0	0.0
CCn1c(/C=C/c2c[nH]c3ccccc23)nc2ccccc2c1=O	-14.4	i	-4.4	-32.1	8.1	2.1
CCN(CC)S(=O)(=O)c1ccc(N2CCCCC2)c(NC(=O)/C(C#N)=C/c2ccc(OC)cc2)c1	-23.8	+	-2.1	1.3	-1.0	-6.6
NNC(=O)c1cc2c(N3CCC(Cc4ccccc4)CC3)ncnc2s1	1.4	+	1.3	1.7	-26.3	-45.9
Cc1ccc2c(c1)CCCN2CC(=O)Nc1cc(S(=O)(=O)N2CCCC2)ccc1Cl	-5.9	+	2.0	6.2	-7.8	-8.4
COc1cccc(/C=N/NC(=O)Cn2nc(C)c([N+](=O)[O-])c2C)c1O	-10.8	i	0.8	-2.4	53.5*	1.3
CCCCOC(=O)NC1CCc2cc(OC)c(OC)c(OC)c2-c2ccc(SC)c(=O)cc21 (centres undefined)	-7.5	·	8.4	-0.4	2.0	3.4
C[C@H](O)[C@@H]1C(=O)N2CCc3ccc(-c4cccc(F)c4)cc3[C@@H]2C[C@@H]1N(C)C(=O)Nc1ccccc1	-10.3	i	5.9	-4.6	14.6	0.1
CCN(C(=O)CSc1nnc(-c2ccccc2)n1C)C1CCS(=O)(=O)C1 (centres undefined)	-0.5	i	-2.0	0.5	1.7	-0.7
CCn1c(/C=C/c2c(C)[nH]c3ccccc23)nc2ccccc2c1=O	1.0	+	0.6	-2.5	-13.4	-1.2
Cc1ccc(N2CCN(CC3CC=CCC3)CC2)cc1 (centres undefined)	9.6	i	-6.1	-4.8	-3.2	-2.9
SMILES	sPLA2-III inh	Myeloid diff 2	ABHD5-PLIN5 inh	Rtt109 Vps75	Cardio protect	DAGLB inh
COc1ccccc1C(=O)OCC(=O)NC1CCCC1	-3.3	+	3.8	-5.4	0.6	-3.2
CCN(CC)c1nc(C=Cc2ccc(N(C)C)cc2)c2nccnc2n1	-15.9	+	-3.0	·	3.9	-46.3
C=CCN=c1scc(-c2ccccc2)n1/N=C/c1ccccn1	-2.1	+	-12.6	0.9	-18.3	-8.4
Cc1cc(SCC(=O)c2ccc3c(c2)OCO3)nc2ccccc12	-31.4	i	-14.5	-3.0	-2.9	-22.4
O=C1CC(N2CCN(S(=O)(=O)c3ccccc3F)CC2)C(=O)N1c1ccc(F)cc1F (centres undefined)	-8.5	i	-7.0	-4.3	6.6	1.5
CC(C)(C)C(O)C(Cc1ccccc1Cl)n1cncn1 (centres undefined)	0.5	i	13.6	-5.9	10.2	0.3
COC(=O)C(CCSC)NC(=O)c1cc2c(n(-c3ccccc3)c1=O)CCCC2=O (centres undefined)	-1.9	i	-2.9	-12.8	-5.5	0.1
Cc1ccc(Cn2cc(/C=N/Nc3ccc([N+](=O)[O-])cn3)c3ccccc32)cc1	0.8	+	-3.2	·	11.4	11.1
Cc1cccc(NCCNc2cccc(C)c2)c1	7.5	i	-5.0	-11.7	-2.2	-4.4
COc1cc2nc(NCC3CCCO3)n3nc(-c4cccnc4)nc3c2cc1OC (centres undefined)	1.7	i	-4.3	7.9	90.7*	-2.2
COc1ccc(-c2ccnc3[nH]n(-c4ccccc4)c(=O)c23)cc1	0.0	+	3.4	3.2	0.9	1.8
c1cnc2c(c1)ccc1cccnc12	5.6	?	-9.6	-22.4	59.5*	-1.0
O=C1C=CC(=C(c2ccc(O)cc2)c2ccc(O)cc2)C=C1	-0.5	i	78.1*	15.4	16.0	-0.5
COc1ccc(NC(=O)CN(C)C(=O)Cc2n[nH]c(=O)c3ccccc23)cc1	6.5	i	13.4	-4.2	61.3*	3.0
CCOc1ccc2[nH]c(=O)c(CN(Cc3cccs3)C(CC)c3nnnn3C(C)(C)CC)cc2c1 (centres undefined)	1.6	i	-0.6	-3.5	67.0*	-0.8
O=C(N/N=C/c1ccccn1)c1cccs1	3.3	i	-3.7	5.2	56.5*	1.0
Cc1nn(-c2ccccc2)c2sc(C(=O)NCc3ccc(F)cc3)cc12	-11.4	·	·	·	·	·
CN(CC1CCCO1)S(=O)(=O)c1ccc(C(=O)Nc2ccccc2F)cc1 (centres undefined)	3.1	i	-11.3	-3.2	2.9	-1.5
Cc1cc(C)n2nc(C(=O)N/N=C/c3c4ccccc4cc4ccccc34)nc2n1	-4.5	?	2.3	14.6	64.2*	1.6
CCC(CC)C(=O)Nc1cc(C)c2c(=O)oc3ccccc3c2n1	5.5	i	-4.5	-41.8	71.2*	-8.3
O=C(Nc1nnc(-c2ccc3c(c2)CCCC3)o1)c1ccccc1Cl	1.9	i	-2.1	10.7	46.7	2.0
Cc1ccc(NC=C(S(=O)(=O)c2ccccc2)S(=O)(=O)c2ccccc2)cc1	7.5	i	-11.1	-18.1	2.7	-3.8
O=C(N/N=C/c1cccc2nccnc12)c1ccncc1	-3.6	i	-5.4	·	65.3*	·

Source: PubChem (several laboratories)
